Growth data for 15 compounds are collected here from PubChem BioAssay (NCI).

Structures are written as SMILES. Compounds without any hit were thinned out: in the full panel of roughly 83,000, 20% have a hit.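 For each line, cells grew in 96-well plates with the test compound present at a single concentration for 48 hours.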 A number with no mark means an inactive call. Activity calls are given as the source filed them. The calls were made as follows: active = growth percent below 10; inactive = the rest.

Some test systems named below: HCT-15 colon; HT29 colon; SNB-75 CNS; U251 CNS; PC-3 prostate; SK-MEL-5 melanoma; UACC-62 melanoma; LOX IMVI melanoma; SK-MEL-28 melanoma; SNB-19 CNS.
What all share (assay): NCI-60 one-dose screen, 48 h (100 = growth as untreated, 0 = no growth, -100 = all killed)
Common to all, as to conditions: 10 µM unless noted

For the compound `O=C(NN1C(=O)/C(=C/C=C/c2ccc([N+](=O)[O-])o2)SC1=S)c1ccc([N+](=O)[O-])cc1`, the growth with HCT-15 colon is -85.4% (active); with HT29 colon, -80.3% (active); in the assay with SNB-75 CNS, -91.1% (active); in the assay on U251 CNS, -89.4% (active); in the assay with PC-3 prostate, -72.5% (active); with SK-MEL-5 melanoma it was -100% (active). For the same compound, the growth in the assay with UACC-62 melanoma is -99.6% (active); with LOX IMVI melanoma it was -97.1% (active); with SK-MEL-28 melanoma it was -99% (active).

On to `CN1C(=O)/C(=C/c2ccco2)S/C1=N/c1nccs1`, for which the growth in the assay on HCT-15 colon was 93.8%; in the assay with HT29 colon, 103%; in the assay on SNB-75 CNS, 97.4%; in the assay on U251 CNS, 111%; with PC-3 prostate, 98.1%; with SK-MEL-5 melanoma it was 98.9%. Further, the growth in the assay on UACC-62 melanoma was 86.7%; in the assay with LOX IMVI melanoma it was 97.7%; in the assay on SK-MEL-28 melanoma, 112%.

Turning to `COc1cccc(NC(=O)c2ccc(NC(=O)CCl)s2)c1`, the growth was -29.7% (active) in the assay with HCT-15 colon; -7.55% (active) in the assay on HT29 colon; 74.6% in the assay with SNB-75 CNS; -39.9% (active) with U251 CNS; -12.4% (active) with PC-3 prostate; 32.1% in the assay on SK-MEL-5 melanoma. Also, the growth was -19.4% (active) with UACC-62 melanoma, -94.9% (active) in the assay with LOX IMVI melanoma and 51% in the assay with SK-MEL-28 melanoma.

For `COc1ccc(-c2cc(C(=O)N=Nc3c(O)[nH]c4ccc(Cl)cc34)c3ccccc3n2)cc1OC`, the growth in the assay on HCT-15 colon was 101%; in the assay with HT29 colon, 117%; with SNB-75 CNS it was 118%; with U251 CNS it was 100%; in the assay on PC-3 prostate, 103%; with SK-MEL-5 melanoma, 111%. Besides, the growth was 89.8% in the assay with UACC-62 melanoma, 90.9% with LOX IMVI melanoma and 110% with SK-MEL-28 melanoma.

For `N#C/C(=C/c1ccc([N+](=O)[O-])cc1)c1nnc(NC(=O)c2ccc(-n3c(=O)[nH]c4ccccc4c3=O)cc2)s1`, the growth with HCT-15 colon was 93.3%; in the assay on HT29 colon, 110%; in the assay with SNB-75 CNS, 110%; in the assay with U251 CNS it was 89.5%; with PC-3 prostate, 90.9%; with SK-MEL-5 melanoma, 99%. Further, the values for the growth with UACC-62 melanoma, in the assay with LOX IMVI melanoma and in the assay with SK-MEL-28 melanoma were 99.2%, 90.5% and 100%, respectively.

In the case of `Clc1ccc(-c2nc3ccc(-c4nnc(SCc5ccccc5)o4)cc3[nH]2)cc1`, the growth with HCT-15 colon is -28.9% (active); in the assay on HT29 colon it was 41.5%; in the assay on SNB-75 CNS, 40.4%; in the assay with U251 CNS it was -8.55% (active); in the assay with PC-3 prostate, 25.1%; in the assay with SK-MEL-5 melanoma, 20.9%. The values for the growth in the assay on UACC-62 melanoma, in the assay on LOX IMVI melanoma and in the assay with SK-MEL-28 melanoma were 37.7%, 4.07% (active) and 58.3%, respectively.

Take `O=C(N/N=C/c1ccoc1)c1[nH]c2ccc(Br)cc2c1-c1ccccc1`: the growth was -100% (active) in the assay on HCT-15 colon; -50.2% (active) in the assay with HT29 colon; -79.6% (active) with SNB-75 CNS; -81.5% (active) in the assay on U251 CNS; -37.3% (active) with PC-3 prostate; -97.2% (active) in the assay with SK-MEL-5 melanoma. Moreover, the growth is -99.6% (active) with UACC-62 melanoma, -100% (active) in the assay on LOX IMVI melanoma and -93.7% (active) in the assay with SK-MEL-28 melanoma.

In the case of `CN(C)CCCc1ccc(Nc2cnn(C)c(=O)c2Cl)cc1`, the growth in the assay on HCT-15 colon was 96.6%; in the assay with HT29 colon, 105%; in the assay with SNB-75 CNS, 74.2%; with U251 CNS, 105%; in the assay with PC-3 prostate, 91%; in the assay on SK-MEL-5 melanoma, 93.2%. Also, the growth in the assay with UACC-62 melanoma is 98.9%; with LOX IMVI melanoma, 101%; in the assay with SK-MEL-28 melanoma, 111%.

In the case of `CCCN(CCC)S(=O)(=O)c1ccc(C(=O)O)cc1.CCCN(CCC)S(=O)(=O)c1ccc(C(=O)O)cc1.[Cl][Pt+2][Cl].[NH2-].[NH2-]`, the growth in the assay on HCT-15 colon is 87.8%; in the assay on HT29 colon, 42%; with SNB-75 CNS, 1.96% (active); in the assay with U251 CNS it was -27.5% (active); with PC-3 prostate it was 39.7%; in the assay on SK-MEL-5 melanoma it was -91.2% (active). Moreover, the growth in the assay on UACC-62 melanoma is -90.2% (active); with LOX IMVI melanoma, -9.75% (active); in the assay on SK-MEL-28 melanoma, 1.28% (active).

Regarding `O=CNc1cccc(-n2cnc3cc(-c4ccc(O)cc4)ccc32)c1`, the growth with HCT-15 colon is 15.5%; in the assay with HT29 colon, 22.7%; in the assay with SNB-75 CNS, 21.4%; in the assay with U251 CNS, 25.4%; with PC-3 prostate, 49%; in the assay with SK-MEL-5 melanoma, 35.6%. For the same compound, the growth in the assay with UACC-62 melanoma was 38.2%; in the assay with LOX IMVI melanoma, 21.2%; with SK-MEL-28 melanoma it was 56.2%.

In the case of `CCN(C(=O)CN1C(=O)/C(=C/c2ccco2)SC1=S)C1CCS(=O)(=O)C1` (centres undefined), the growth was 88.8% in the assay with HCT-15 colon; 102% in the assay with HT29 colon; 75.3% in the assay on SNB-75 CNS; 104% in the assay with U251 CNS; 109% with PC-3 prostate; 91.9% in the assay with SK-MEL-5 melanoma. The growth with UACC-62 melanoma was 92.6%; in the assay with LOX IMVI melanoma, 90.6%; in the assay on SK-MEL-28 melanoma it was 98%.

Take `Cc1cc(N=C(N)c2ccccc2)ccc1OCCCCCCCCn1ccnc1`: the growth was 7% (active) with HCT-15 colon; 12.5% in the assay on SNB-75 CNS; 19.3% in the assay with SNB-19 CNS; 27.8% in the assay on PC-3 prostate; -80.7% (active) with LOX IMVI melanoma; -68.5% (active) with SK-MEL-28 melanoma.

As for `CS(=O)(=O)Nc1cccc(-n2cnc3cc(-c4ccc(O)cc4)ccc32)c1`, the growth is 30.9% in the assay with HCT-15 colon; 16% in the assay with HT29 colon; 53.8% in the assay on SNB-75 CNS; 26.2% in the assay with U251 CNS; 45.8% in the assay on PC-3 prostate; 19.7% with SK-MEL-5 melanoma. Besides, the growth with UACC-62 melanoma was 26.3%; in the assay with LOX IMVI melanoma it was 41.9%; in the assay on SK-MEL-28 melanoma it was 63.2%.

For the compound `S=C(Nc1ccccc1)Nc1ccc(OCc2nc3ccc(Cl)cc3[nH]2)cc1`, the growth with HCT-15 colon was 67.9%; in the assay with HT29 colon, 105%; in the assay with SNB-75 CNS it was 89.4%; in the assay on U251 CNS, 82.6%; in the assay with PC-3 prostate, 77.8%; in the assay on SK-MEL-5 melanoma, 82.8%. The results for the growth with UACC-62 melanoma and with LOX IMVI melanoma were 77.3% and 36.3%, respectively.

As for `CN1CCN(C(=O)CCN(C(=O)Oc2cc3c(c4ccccc24)[C@H](CCl)CN3C(=O)c2cc3cc(OCCCN4CCC4)ccc3[nH]2)[C@H]2CCSSC2)CC1`, the growth with HCT-15 colon is -37% (active); with HT29 colon, -69.8% (active); in the assay with SNB-75 CNS, -58.5% (active); in the assay on PC-3 prostate, -65% (active); in the assay on SK-MEL-5 melanoma, -93.7% (active); in the assay with UACC-62 melanoma it was -81.9% (active). Moreover, the growth in the assay on LOX IMVI melanoma was -71.8% (active).
